Compound activity: PubChem BioAssay, National Center for Advancing Translational Sciences (NCATS)
Compounds with a hit are over-represented: about 0.71% of the library has one in this group of screens.
USP1-UAF1 inh – inhibitors of human USP1/UAF1 deubiquitinase; O94782; recombinant USP1/UAF1, Ub-Rhodamine cleavage fluorescence; Potency, µM (highest dose often 57.1 µM), without a hit: top-dose activity change, negative = inhibition, actives largely listed as inhibitors; 390,000 tested, 0.23% active; also: potency is read from the fitted curve at half-maximal effect; nearly all actives have a fitted effect of over 60% in size
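Step one: compound is pinned into 1nM USP1/UAF1 in HEPES pH 7.8 buffer with TCEP. Step two: 15 min room-temperature incubation. Step three: Ub-Rho (150nM final) starts cleavage, tracked by fluorescence over six one-minute reads.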
Eya2 inh – Eya2 (human) phosphatase inhibition | O00167 | 330,000 tested, 0.006% active | AID 488837 | Potency, µM (titrated, usually from 76.9 µM), without a hit: at the highest dose activity, negative = inhibition, usual class: inhibitors | recombinant Eya2, OMFP fluorescence dephosphorylation (OMFP is methylfluorescein phosphate); also: potency is read from the fitted curve at half-maximal effect
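Eya2 protein (added as 0.2 uM solution) was preincubated with compound for 10 min at ambient temperature in 50 mM HEPES pH 7.5, 50 mM NaCl, 5 uM MgCl2, 0.05% BSA, 1 mM DTT. OMFP (added at 50 uM) then reacted 10 min; fluorescence read at 485/525 nm.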
USP2a block – inhibitors of human ubiquitin-specific protease USP2a; O75604; USP2 core, Ub-CHOP2 coupled fluorogenic reporter, 485/531; Potency, µM (titrated, usually from 38.3 µM), without a hit: at the top dose activity change, negative = inhibition, most hits filed as inhibitors; 330,000 tested, 0.01% active;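 also: potency is read from the fitted curve at half-maximal effect; plate controls were DMSO wells for no effect and full inhibition by NEM control for full effect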
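USP2 core (10nM final) preincubated 30min RT with compound in 20mM Tris-HCl pH 8.0, 2mM CaCl2, 2mM beta-mercaptoethanol, 0.05% CHAPS; 25nM Ub-CHOP2 plus 25nM reporter substrate added, fluorescence (Ex485/Em531) read after 60min.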
FBPA coupling cs – counter-screen for Giardia aldolase inhibitors: coupling enzyme system. 290,000 tested, 0.67% active. AID 2472. activity change, negative = inhibition, % at 58.2 µM, hits read low. coupling enzyme system counterscreen, AmpLite Red fluorescence; in the data active = activity change below about -30%
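Coupling enzymes only (glyceraldehyde-3-phosphate) + compound, at 57.5 uM final, 10 min RT; add substrate/coupling/AmpLite Red mix, 20 min RT; fluorescence ex 525/em 598 nm. Actives flag coupling-system interference.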
PI4K2A inh – blocks human PI4K2A kinase activity | Q9BTU6 | purified PI4K2A, ADP-Glo luminescence, 1 h; stronger effect = lower value | activity change, negative = inhibition, % at 76.9 µM | 420,000 tested, 0.13% active | AID 1346378; in the data active = activity change below about -50%; inconclusive = mostly about -30% to -49%;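 also: -100% = wells without enzyme as full effect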
Target sequence (Q9BTU6 whole entry, looked up): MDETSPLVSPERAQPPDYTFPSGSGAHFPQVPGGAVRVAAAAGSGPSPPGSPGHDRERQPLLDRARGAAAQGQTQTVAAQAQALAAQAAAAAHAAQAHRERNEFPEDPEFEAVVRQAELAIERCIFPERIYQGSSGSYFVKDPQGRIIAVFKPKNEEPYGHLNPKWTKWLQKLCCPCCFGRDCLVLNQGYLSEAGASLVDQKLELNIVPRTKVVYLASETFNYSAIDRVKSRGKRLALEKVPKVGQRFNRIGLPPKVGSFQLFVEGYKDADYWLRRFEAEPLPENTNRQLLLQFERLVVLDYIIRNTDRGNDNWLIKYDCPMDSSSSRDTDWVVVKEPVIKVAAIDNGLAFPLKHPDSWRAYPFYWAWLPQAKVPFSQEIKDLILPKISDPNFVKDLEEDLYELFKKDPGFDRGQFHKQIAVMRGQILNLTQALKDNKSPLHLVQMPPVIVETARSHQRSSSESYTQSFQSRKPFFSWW
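ADP-Glo luminescence measured ADP generated by PI4K2A enzyme (4 ug/mL before mixing) with 1.2 mM PI substrate (pre-mix) and 300 microM ATP (pre-mix). Tris pH7.5 buffer with MgCl2, Triton X-100; 1 h reaction at ambient temperature.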
GALK inhibitor – blocks human galactokinase activity; Purified GALK, Kinase-Glo residual ATP luminescence; Potency, µM (series often up to 57.5 µM), without a hit: at the highest dose activity change, negative = inhibition, hits mostly inhibitors; 270,000 tested, 0.007% active; AID 1868; also: potency is read from the fitted curve at half-maximal effect
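Luminescence from leftover ATP (Ultra-Glo luciferase/luciferin) served as read-out after a 1 h room-temperature reaction of 5 nM GALK with 35 uM ATP and 100 uM galactose.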
An asterisk follows results filed as active; i = inactive; ? = inconclusive; nt = not tested or not shown; ! = not confirmed by another sample. Unless noted, calls follow the shape of the dose curve; as a rule, active = well fitted curve in the direction sought with a large enough effect; inconclusive = small, poorly fitted or top-dose-only effect, or another doubt; inactive = no such curve, though single readings can be large; an effect the other way counts as inactive or inconclusive. Unless noted, % is scaled to controls: 0 for no effect and ±100 for the full control effect.

SMILES	USP1-UAF1 inh	Eya2 inh	USP2a block	FBPA coupling cs	PI4K2A inh	GALK inhibitor
CCOC(=O)c1sc2nccc(N(C)C)c2c1N=CN(C)C	-15%	-5%	0%	1	-10	-3%
Cc1ccc(C=C2C(=O)c3ccccc3C2=O)s1	-6%	-17%	1%	6	-53*	2%
CCN(CCC(=O)Nc1cc(OC)cc(OC)c1)Cc1ccccc1	4%	-4%	-1%	-40*	-2	-3%
C=CC[C@@H]1C=C[C@@H](O/N=C(/C)CCC(=O)OC[C@@H]2O[C@H](c3ccccc3)C=C[C@@H]2Oc2ccc(OC)cc2)[C@@H](CO)O1	nt	nt	nt	1	nt	nt
CN1CCS/C1=C/C=C1\SC(=S)N(CC(=O)O)C1=O	25µM*	?	?	1	-6	-4%
COc1ccc(/C=C2\C(=O)NC(=O)c3ccccc32)cc1OC	1.8µM*	nt	nt	nt	?	nt
CC(=O)c1cccc(Nc2nc(-c3ccccc3)nc3ccccc23)c1	-13%	-15%	0%	1	-7	5%
C[C@]12C=CC(=O)C=C1[C@@H](F)C[C@@H]1[C@@H]2[C@@H](O)C[C@@]2(C)[C@H]1CC[C@]2(O)C(=O)CO	nt	nt	nt	nt	-3	nt
O=C(NCCO)C1(C(=O)C2CC2)CC(c2ccccn2)=NO1 (centres undefined)	nt	nt	nt	nt	-4	nt
CN1CC=C2C(C#N)=C(N)C(C#N)(C#N)[C@H](c3ccoc3)[C@H]2C1	?	-2%	0%	-31*	-16	-2%
Cc1nc2ccccc2c(=O)n1/N=C/c1ccccc1	-8%	-4%	0%	3	-3	-1%
CN(C(=O)c1ccccc1OCC(=O)Nc1ccc(Br)cc1)c1ccccc1	nt	nt	nt	nt	-6	nt
O=C(NO)c1ccccc1	nt	nt	nt	nt	i	nt
Cc1c(NC(=O)/C(C#N)=C/c2ccc(-c3cc(Cl)ccc3Cl)o2)c(=O)n(-c2ccccc2)n1C	-18%	6%	5%	6	-1	0%
COC(=O)NC(CC(C)=O)c1cccc(C)c1 (centres undefined)	nt	nt	nt	2	nt	nt
CN1c2ccccc2C(C)(C)C12C=Nc1c(ccc3ccccc13)O2 (centres undefined)	?	10%	3%	-78*	?	-2%
COc1cc(/C=C2\C(=O)N(c3cccc(C(=O)O)c3)N=C2C)ccc1OCc1ccccc1	?	nt	nt	nt	-59*	nt
CCOc1ccccc1OCCCC(=O)Nc1ccc(OC)nc1	-9%	5%	2%	-32*	-1	2%
CCOc1cccc(CNc2ccc(O)cc2)c1OCc1ccc(Cl)cc1	25µM*	12%	3%	-51*	?	nt
CCOc1ccc(/C=C2/SC(=O)NC2=S)cc1	-20%	7%	-1%	6	-5	-4%
CC(C)CN(C(=O)CN1CCN(c2ccc(O)cc2)CC1)c1c(N)n(CC(C)C)c(=O)[nH]c1=O	-8%	12%	2%	-32*	2	1%
CC1Oc2ccccc2N(CC(=O)N(Cc2ccccc2)Cc2ccccn2)C1=O (centres undefined)	-10%	8%	-3%	5	-71*	-2%
Cc1ccc(Nc2nccc(N(C)c3ccc4c(C)n(C)nc4c3)n2)cc1S(N)(=O)=O	nt	nt	nt	nt	-14	nt
CC(C)CO/N=C1/C[C@@H](O)[C@@H](O)[C@@H]2[C@@H]3C(=O)N(Cc4ccc5c(c4)OCO5)C(=O)[C@H]3CC[C@@H]12	nt	nt	nt	-1	nt	nt
CC(=NNC(=O)c1ccncc1)c1ccccc1O	-6%	nt	nt	nt	2	nt
SMILES	USP1-UAF1 inh	Eya2 inh	USP2a block	FBPA coupling cs	PI4K2A inh	GALK inhibitor
OCCN(CCO)c1nc(N2CCCCC2)c2nc(N(CCO)CCO)nc(N3CCCCC3)c2n1	28µM*	?	?	2	2	4%
CN(C)c1ccc(C=Nc2ccc(N(C)C)cc2)cc1	?	6%	5%	-29	-17	0%
O=c1cc(-c2ccccc2)oc2cc(O)ccc12	-3%	nt	nt	3	-4	nt
COc1ccc(N=Cc2c(O)ccc3ccccc23)cc1	?	5%	0%	-23	-2	0%
O=C1C=C(O)c2cccc(O)c2C1=O	32µM*	9%	?	-3	-27	3%
COC(=O)c1ccc(Cl)cc1NC(=O)NCc1c(-n2cccc2)sc2c1CCCC2	12%	nt	nt	nt	-1	nt
CCN1/C(=C/C=C/c2oc3ccc4ccccc4c3[n+]2CC)Oc2ccc3ccccc3c21	157%	?	?	-5	-13	-1%
